This passage reports growth results from PubChem BioAssay (NCI).

Common to all, as to assay: NCI-60 one-dose screen, 48 h (100 = growth as untreated, 0 = no growth, -100 = all killed)
Settings in all cases: 10 µM unless noted

In test [1] the test system is SR leukemia.
Test [2] deals with RPMI-8226 leukemia.
Test [3] deals with OVCAR-8 ovarian.
Test [4] relates to OVCAR-5 ovarian.
In test [5] the test system is OVCAR-4 ovarian.
The subject of test [6] is SK-OV-3 ovarian.
Test [7] concerns IGROV1 ovarian.
Test [8] relates to OVCAR-3 ovarian.
Test [9] deals with HS 578T breast.
Test [10] relates to NCI/ADR-RES ovarian.

About 83,000 compounds went through this panel and 20% of them were active in at least one assay; those are over-represented in the sample as a whole.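 A percent growth of 40 corresponds to 60% growth inhibition; 0 means no net growth; -100 means all cells died. Active threshold: below 10.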 Values without a mark were called inactive. Active and inactive are the calls of the source.

Regarding `CCNC(=O)N1CCc2c(Br)c3c(c(OC)c2C1Cc1ccc(OC)cc1)OCO3` (stereo not given), the growth in test [1] was 33.1%; in test [2], 44.3%; in [3], 49.8%; in test [4], 74.4%; in [5], 54.3%; in test [6], 27.6%. Besides, the growth in [7] was 35.7%; in test [8] it was 7.18% (active); in [9] it was 16.9%; in [10] it was 4.18% (active).

For `COc1ccc(C(=O)/C=C/c2ccccc2)cc1S(N)(=O)=O`, the growth in [1] is 13.4%; in [2] it was 64.9%; in test [3], 46.2%; in test [4] it was 101%; in [5] it was 86.1%; in [6], 116%. Further, the growth was 54.3% in [7], 52.4% in [8], 74.4% in [9] and 79.3% in test [10].

Turning to `CCCCCc1ccc(S(=O)(=O)Nc2cc(-c3csc(NC(C)=O)n3)ccc2N2CCN(C)CC2)cc1`, the growth in [1] was 14.1%; in test [2] it was -28.7% (active); in test [3] it was 70.1%; in [4], 85.3%; in [5], 66%; in test [6], 92.6%. For the same molecule, the growth in test [7] was 62.1%; in test [8], 75.6%; in [9], 67.3%; in test [10], 61.2%.

As to `CN(C)Cc1cc(C(C)(C)C)cc(Br)c1O`, the growth in test [1] was 107%; in test [2] it was 96.9%; in [3] it was 106%; in test [4], 107%; in [5], 102%; in test [6] it was 97.4%. For the same molecule, the growth in test [7] was 108%; in [8], 114%; in [9] it was 30.7%; in test [10], 106%.

Turning to `Cc1cccc(N=Nc2cccc(C)c2)c1`, the growth in [1] was 108%; in test [2] it was 110%; in test [3], 103%; in test [4] it was 94.2%; in test [5], 107%; in test [6], 106%. The growth in test [7] was 102%; in test [8], 113%; in test [9], 117%; in test [10], 108%.

Consider `Cc1[nH]c(C(=O)Nc2ccccc2OC2CCN(CCN3CCOCC3)CC2)c(Cl)c1Cl`, for which the growth in [1] is 10.3%; in test [2], 67.4%; in test [3], 101%; in [4], 96.4%; in [5] it was 97.7%; in test [6], 111%. For the same molecule, the growth is 101% in [7], 109% in [8], 93.8% in test [9] and 97.6% in [10].

As for `CC1(C)CC(=O)C2=C(C1)C(c1ccc(Cl)cc1)n1ncc(C#N)c1N2` (stereo not given), the growth in test [1] was 109%; in test [2] it was 96%; in test [3], 97%; in test [4], 103%; in [5], 96.3%; in test [6], 82.8%. The growth was 85.7% in test [7], 113% in test [8], 98.1% in test [9] and 106% in [10].

As for `N#Cc1ccc(O)c(C2=NCC(c3ccc(-c4ccccc4)cc3)O2)c1` (stereo not given), the growth is 23.7% in test [1]; 23.8% in test [2]; 16.6% in test [3]; 38.7% in test [4]; -1.03% (active) in [5]; 3.28% (active) in test [6]. In addition, the growth in test [7] is 13.7%; in test [8] it was 22.7%; in test [9], 48.9%; in test [10] it was 5.24% (active).

As for `c1ccc(-c2c(-c3ccccc3)[n+](Cc3ccc4ccccc4c3)cn2Cc2ccc3ccccc3c2)cc1`, the growth is -74.5% (active) in test [1]; -54.9% (active) in [2]; -87.4% (active) in test [3]; -29.1% (active) in test [4]; -81.5% (active) in test [5]; -97.9% (active) in test [6]. In addition, the growth in test [7] is -73.8% (active); in test [8] it was -91.1% (active); in test [9], -27.8% (active); in [10], 70.5%.

For the molecule `CC(=O)O[C@H]1CC[C@]2(C)[C@H]3CC=C4[C@@H]5CC(C)(C)CC[C@]5(C(=O)N5CCN(CCC#N)CC5)CC[C@@]4(C)[C@]3(C)CC[C@H]2C1(C)C`, the growth was 13.7% in test [1]; 13.3% in test [2]; 29.6% in test [3]; 70.6% in [4]; -44.1% (active) in test [5]; 60.6% in [6]. The growth in test [7] was 39.1%; in [8], -9.23% (active); in test [9] it was 61.2%; in [10] it was 48.8%.

As to `Cc1ccc(NC(=O)c2sc3nc(C)c(C(O)c4ccccc4)cc3c2N)cc1` (stereo not given), the growth in [1] was 1.92% (active); in [2] it was 5.22% (active); in [3], 18.6%; in test [4], 34.6%; in [5] it was 46.1%; in test [6], 14.7%. Further, the growth in [7] is 28.4%; in test [8] it was 5.7% (active); in test [9], 9.32% (active); in test [10], 7.94% (active).

Consider `COC1C(O)CC(OC2CC(OC3CC(O[C@@H]4C(=O)c5c(cc6cc(OC7CC(OC8CC(O)C(O)C(C)O8)C(O)C(C)O7)c(C)c(O)c6c5O)CC4[C@H](OC)[C@@H](O)C(C)=O)OC(C)C3O)OC(C)C2O)OC1C` (stereo not given in full), for which the growth in [1] is 4.82% (active); in test [2], 7.39% (active); in test [3], 8.72% (active); in test [4], 12%; in [5], 16.9%; in test [6] it was 22.2%. Further, the growth in test [7] was 17.4%; in [8], 5.36% (active); in test [9] it was 21.7%; in [10] it was 68.8%.

`CCOC(=O)C/C(=N\Nc1cc(=O)[nH]c2ccc(OC)cc12)C(=O)OCC`: the growth in test [1] was 67%; in [2], 68.5%; in [3], 103%; in test [4], 96.6%; in test [5], 101%; in [6], 121%. Also, the growth in test [7] was 92.4%; in test [8] it was 109%; in [9], 91.8%; in [10] it was 103%.
